The source made the active and inactive calls.
Legend:
[1] = test system: Plasmodium falciparum Sir2 (PF13_0152, Sir2A); assay: Plasmodium falciparum Sir2A binding compounds – biochemical, small-molecule microarray, 635 nm fluorescence, primary screen (AID 1098); conditions: fluorescence 635 nm, higher = more signal;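 further: score merges spot fluorescence intensity with its signal-to-noise ratio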
[2] = probe aDKK1 binding to arrayed compounds – biochemical, biotinylated probe, 635/667 nm fluorescence, primary screen (AID 1099); conditions: small-molecule microarray, higher = more signal;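 further: score merges 667nm spot fluorescence with signal to noise across triplicate slides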
[3] = probe aCHRDL2 binding to arrayed compounds – biochemical, biotinylated probe, 635/667 nm fluorescence, primary screen (AID 1100); conditions: small-molecule microarray, higher = more signal
[4] = change in splice reporter luminescence, either direction, cell-based, HEK293, spliceosome inhibition project, primary screen (AID 1101); conditions: HEK293 splicing luciferase reporter, 24 h, higher = more signal, called active from +8 up or from −8 down;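 further: HEK293 cells carrying a splicing-competent luciferase reporter gene; test concentration not given here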
[5] = target: Fibroblast growth factor 10 (Homo sapiens) (UniProt O15520); assay: compounds binding fibroblast growth factor 10 – biochemical, small-molecule microarray, 635 nm fluorescence, primary screen (AID 1102); conditions: FGF10 binding, fluorescence 635 nm, higher = more signal
Fibroblast growth factor 10 (Homo sapiens), sequence (O15520 whole entry, looked up): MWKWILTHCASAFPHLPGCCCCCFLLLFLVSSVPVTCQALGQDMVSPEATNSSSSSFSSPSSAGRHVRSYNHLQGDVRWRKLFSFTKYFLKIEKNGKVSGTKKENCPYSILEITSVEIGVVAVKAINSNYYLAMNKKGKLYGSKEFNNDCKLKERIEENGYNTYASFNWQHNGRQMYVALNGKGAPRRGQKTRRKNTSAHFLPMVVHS

[6] = test system: glycogen synthase kinase-3 (GSK3A per assay name; protocol says GSK3B); assay: compounds binding glycogen synthase kinase-3 – biochemical, small-molecule microarray, 635 nm fluorescence, GSK3A, primary screen (AID 1103); conditions: fluorescence 635 nm, higher = more signal; further: the record names both GSK3A and GSK3B
[7] = target: Epidermal growth factor receptor (Homo sapiens) (UniProt P00533); assay: compounds binding epidermal growth factor receptor – biochemical, small-molecule microarray, 635 nm fluorescence, primary screen (AID 1104); conditions: EGFR binding, higher = more signal;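 further: score merges 667 nm emission intensity with spot signal to noise over triplicate slides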
Epidermal growth factor receptor (Homo sapiens), sequence (P00533 whole entry, looked up): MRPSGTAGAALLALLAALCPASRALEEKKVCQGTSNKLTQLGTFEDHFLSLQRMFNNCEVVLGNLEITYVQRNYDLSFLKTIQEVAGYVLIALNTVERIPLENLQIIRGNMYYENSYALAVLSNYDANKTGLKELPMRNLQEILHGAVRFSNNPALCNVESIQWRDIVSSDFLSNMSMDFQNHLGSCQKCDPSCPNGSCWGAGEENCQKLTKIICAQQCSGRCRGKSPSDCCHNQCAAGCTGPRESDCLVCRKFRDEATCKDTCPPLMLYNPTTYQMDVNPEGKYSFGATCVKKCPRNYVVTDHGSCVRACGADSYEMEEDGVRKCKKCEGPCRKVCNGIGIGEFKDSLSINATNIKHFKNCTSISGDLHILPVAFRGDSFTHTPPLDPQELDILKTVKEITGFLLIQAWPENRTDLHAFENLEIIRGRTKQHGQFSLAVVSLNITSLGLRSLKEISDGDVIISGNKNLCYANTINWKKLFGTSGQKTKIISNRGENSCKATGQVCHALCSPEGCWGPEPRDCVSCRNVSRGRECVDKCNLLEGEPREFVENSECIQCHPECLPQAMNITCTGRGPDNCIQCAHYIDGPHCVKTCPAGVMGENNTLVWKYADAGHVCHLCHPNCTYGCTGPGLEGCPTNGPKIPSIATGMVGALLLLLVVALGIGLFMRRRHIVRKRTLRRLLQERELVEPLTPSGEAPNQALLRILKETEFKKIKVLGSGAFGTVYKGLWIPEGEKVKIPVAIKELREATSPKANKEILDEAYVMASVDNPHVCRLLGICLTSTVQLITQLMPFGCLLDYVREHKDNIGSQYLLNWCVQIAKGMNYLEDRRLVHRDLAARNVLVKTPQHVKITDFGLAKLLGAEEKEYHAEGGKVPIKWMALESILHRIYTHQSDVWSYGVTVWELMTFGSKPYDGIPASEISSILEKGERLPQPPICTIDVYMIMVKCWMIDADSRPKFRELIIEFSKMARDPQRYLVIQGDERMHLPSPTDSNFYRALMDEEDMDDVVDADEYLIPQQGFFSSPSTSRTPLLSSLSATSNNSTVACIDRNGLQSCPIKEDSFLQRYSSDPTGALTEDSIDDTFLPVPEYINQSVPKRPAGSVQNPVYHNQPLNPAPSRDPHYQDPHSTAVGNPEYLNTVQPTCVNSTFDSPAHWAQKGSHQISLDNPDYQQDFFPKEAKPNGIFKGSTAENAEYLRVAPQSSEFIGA

[8] = target: Follistatin-related protein 3 (Homo sapiens) (UniProt O95633); assay: compounds binding follistatin-related protein 3 – biochemical, small-molecule microarray, 635 nm fluorescence, primary screen (AID 1105); conditions: FSTL3 binding, higher = more signal;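 further: score merges emission near 667 nm and signal to noise per printed spot across three slides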
Follistatin-related protein 3 (Homo sapiens), sequence (O95633 whole entry, looked up): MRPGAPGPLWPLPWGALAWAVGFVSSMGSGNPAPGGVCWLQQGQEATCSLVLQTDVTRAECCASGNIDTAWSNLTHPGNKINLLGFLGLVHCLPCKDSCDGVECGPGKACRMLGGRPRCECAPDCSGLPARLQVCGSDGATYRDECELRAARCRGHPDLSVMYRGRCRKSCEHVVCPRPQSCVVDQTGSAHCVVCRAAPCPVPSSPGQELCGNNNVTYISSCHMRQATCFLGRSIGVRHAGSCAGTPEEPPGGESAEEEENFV

[9] = target: Dickkopf-related protein 1 (Homo sapiens) (UniProt O94907); assay: small molecules binding DKK1 protein – biochemical, small-molecule microarray, 635 nm fluorescence scan, primary screen (AID 1106); conditions: higher = more signal;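 further: score merges emission near 667 nm with signal to noise over three replicate slides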
Dickkopf-related protein 1 (Homo sapiens), sequence (O94907 whole entry, looked up): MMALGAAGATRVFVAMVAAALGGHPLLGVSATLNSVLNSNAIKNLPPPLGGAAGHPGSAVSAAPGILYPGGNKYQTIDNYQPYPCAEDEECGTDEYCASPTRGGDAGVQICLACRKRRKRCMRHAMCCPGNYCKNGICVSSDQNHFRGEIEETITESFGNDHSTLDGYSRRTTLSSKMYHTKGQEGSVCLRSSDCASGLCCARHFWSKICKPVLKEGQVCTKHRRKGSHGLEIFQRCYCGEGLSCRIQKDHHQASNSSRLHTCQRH

[10] = test system: Inhibin beta A chain (activin A); assay: small molecules binding activin A – biochemical, small-molecule microarray, 635 nm fluorescence scan, primary screen (AID 1107); conditions: INHBA, higher = more signal;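 further: mouse activin A protein probed at 4.33 µg/mL on printed slides; score merges bound-protein fluorescence near 667 nm with spot signal-to-noise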
[11] = test system: Human papillomavirus type 1a protein E7 (residues 44-93); assay: small molecules binding HPV E7 44-93 – biochemical, small-molecule microarray, residues 44-93, 635 nm fluorescence, primary screen (AID 1108); conditions: fluorescence 635 nm, higher = more signal;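 further: E7 fragment applied at 1 µg/mL in TBST for 1 h at 4 C; score combines spot fluorescence with its signal to noise ratio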
[12] = hepatitis C replication reporter changes, two-sided – Huh7 cells, luciferase reporter, HCV replication inhibitor project, primary screen (AID 1109); conditions: Huh7 HCV replicon luciferase reporter, 48 h; higher = more signal;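 further: huh7 hepatoma cells harbouring a luciferase neomycin HCV replicon reporter; luciferase luminescence as measure of HCV replicon replication; test concentration not given here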
[13] = target: Left-right determination factor 2 (Homo sapiens) (UniProt O00292); assay: small molecules binding LEFTY2 protein – biochemical, small-molecule microarray, 635 nm fluorescence scan, primary screen (AID 1110); conditions: higher = more signal
Left-right determination factor 2 (Homo sapiens), sequence (O00292 whole entry, looked up): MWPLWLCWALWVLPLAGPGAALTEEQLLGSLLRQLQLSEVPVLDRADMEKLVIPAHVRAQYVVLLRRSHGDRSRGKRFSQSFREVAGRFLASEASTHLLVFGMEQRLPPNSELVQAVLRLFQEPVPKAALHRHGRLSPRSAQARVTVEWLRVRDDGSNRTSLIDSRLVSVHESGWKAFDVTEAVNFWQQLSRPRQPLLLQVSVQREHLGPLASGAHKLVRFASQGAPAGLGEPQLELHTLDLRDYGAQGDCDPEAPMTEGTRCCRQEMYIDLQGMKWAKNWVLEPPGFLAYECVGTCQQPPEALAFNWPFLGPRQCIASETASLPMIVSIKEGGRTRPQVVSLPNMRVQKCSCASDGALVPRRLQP

[14] = target: Calmodulin-1 (Homo sapiens) (UniProt P0DP23); assay: small molecules binding calmodulin-1 with EGTA – biochemical, small-molecule microarray, Cy5-labelled CALM1, profiling panel (AID 1111); conditions: Cy5-CALM1 binding fluorescence, higher = more signal;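 further: labelled calmodulin applied in Tris saline Tween buffer holding calcium plus EGTA and DTT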
[15] = target: Calmodulin-1 (Homo sapiens) (UniProt P0DP23); assay: small molecules binding Ca-loaded calmodulin-1 – biochemical, small-molecule microarray, Cy5-labelled CALM1, plus calcium, artefact control for SMM control-protein annotation, profiling panel (AID 1112); conditions: Cy5-CALM1 binding fluorescence, higher = more signal;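 further: score merges spot fluorescence with signal to noise from triplicate slides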
[16] = probe aWnt5a binding to arrayed compounds – biochemical, biotinylated probe, 635/667 nm fluorescence, primary screen (AID 1113); conditions: small-molecule microarray, higher = more signal;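 further: score merges 667 nm fluorescence intensity with signal-to-noise per printed feature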
[17] = probe aShh binding to arrayed compounds – biochemical, biotinylated probe, 635/667 nm fluorescence, primary screen (AID 1114); conditions: small-molecule microarray, higher = more signal;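 further: probe is biotin-labelled aShh protein from a stem cell growth factor screen; measures binding of labelled protein to compounds printed on the slide; score merges feature fluorescence at 667 nm with signal-to-noise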
[18] = probe aNog binding to arrayed compounds – biochemical, biotinylated probe, 635/667 nm fluorescence, primary screen (AID 1115); conditions: small-molecule microarray, higher = more signal;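 further: probe is biotinylated aNog protein used at 0.15 µg/mL for 1 h at 4 C; z-score combines 667 nm fluorescence of each spot with its signal to noise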
[19] = target: Torsin-1A-interacting protein 1 (Homo sapiens) (UniProt Q5JTV8); assay: compound microarray binding of lysate hLAP1 – cell lysate, small-molecule microarray, COS7 lysate, 635/667 nm fluorescence, primary screen (AID 1116); conditions: 635 nm fluorescence, higher = more signal
Torsin-1A-interacting protein 1 (Homo sapiens), sequence (Q5JTV8 whole entry, looked up): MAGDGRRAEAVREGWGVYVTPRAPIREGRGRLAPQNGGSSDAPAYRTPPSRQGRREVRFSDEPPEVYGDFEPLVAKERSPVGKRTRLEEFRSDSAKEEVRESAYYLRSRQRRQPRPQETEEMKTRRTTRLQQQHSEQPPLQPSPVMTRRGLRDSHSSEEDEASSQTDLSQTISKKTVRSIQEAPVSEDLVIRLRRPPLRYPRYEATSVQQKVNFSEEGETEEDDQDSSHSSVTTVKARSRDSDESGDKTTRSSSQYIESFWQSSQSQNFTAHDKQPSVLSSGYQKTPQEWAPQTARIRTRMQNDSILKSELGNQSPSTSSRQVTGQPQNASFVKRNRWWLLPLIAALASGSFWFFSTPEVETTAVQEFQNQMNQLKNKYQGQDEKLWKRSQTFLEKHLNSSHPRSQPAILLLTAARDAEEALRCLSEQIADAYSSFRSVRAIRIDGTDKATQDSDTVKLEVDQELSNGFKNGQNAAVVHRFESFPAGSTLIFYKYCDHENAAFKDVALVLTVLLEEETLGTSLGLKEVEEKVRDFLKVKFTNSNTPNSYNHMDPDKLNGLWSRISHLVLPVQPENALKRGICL

[20] = target: Alpha-bungarotoxin (Bungarus multicinctus) (UniProt P60615); assay: compounds binding labelled alpha-BTX control protein – biochemical, small-molecule microarray, Alexa647 label, 635/667 nm fluorescence, artefact control for SMM control protein annotation, profiling panel (AID 1117); conditions: alpha-BTX-A647 binding fluorescence, higher = more signal
Alpha-bungarotoxin (Bungarus multicinctus), sequence (P60615 whole entry, looked up): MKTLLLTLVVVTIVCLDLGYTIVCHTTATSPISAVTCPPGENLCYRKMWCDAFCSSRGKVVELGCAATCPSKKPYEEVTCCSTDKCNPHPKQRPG

| Structure (SMILES) | composite z-score [1] | composite z-score [2] | composite z-score [3] | z-score [4] | composite z-score [5] | composite z-score [6] | composite z-score [7] | composite z-score [8] | composite z-score [9] | composite z-score [10] | composite z-score [11] | z-score [12] | composite z-score [13] | composite z-score [14] | composite z-score [15] | composite z-score [16] | composite z-score [17] | composite z-score [18] | composite z-score [19] | composite z-score [20] |
| --- | --- | --- | --- | --- | --- | --- | --- | --- | --- | --- | --- | --- | --- | --- | --- | --- | --- | --- | --- | --- |
| CCOC(=O)CCN1C(=O)[C@H]2[C@H]3[C@H](O)[C@H](O)CC(=NNC(=O)OCc4ccccc4)[C@@H]3CC[C@H]2C1=O | 0.205 | -0.111 | -0.201 | 0.265 (inactive) | 0.709 | 0.323 | 0.188 | 0.993 | 0.516 | -0.196 | 0.582 | -0.582 | 0.929 | 0.634 | -0.0903 | -0.0819 | -0.0035 | -0.147 | 0.754 | 0.999 |
| COCOc1ccc(Br)cc1C(=O)[C@@H]1O[C@H]1c1cccc(OC)c1 | 0.82 | -0.0616 | -0.0631 | -0.455 (inactive) | 0.152 | 0.117 | 0.284 | 0.16 | 0.219 | 0.849 | -0.392 | -3.74 | 0.377 | -0.213 | -0.187 | -0.148 | -0.136 | -0.0428 | 0.616 | 0.187 |
| CCOC(=O)NN=C1C[C@@H](O)[C@@H](O)[C@@H]2[C@@H]3C(=O)N([C@@H](C)c4ccccc4)C(=O)[C@@H]3CC[C@@H]12 | 0.799 | -0.315 | -0.677 | 1.31 (inactive) | 0.725 | 1.12 | 1.09 | 1.34 | 0.867 | 1.43 | 0.207 | 0.0672 | 0.937 | -0.762 | -2.03 | -0.191 | -0.476 | -0.12 | 1.41 | -0.778 |
| COC(=O)CC=C[C@@H](C)[C@@H](C=NOC[C@@H](O)[C@H]1O[C@@H]2OC(C)(C)O[C@@H]2[C@H]1O)NS(=O)(=O)c1ccc(C)cc1 | 0.698 | -0.251 | -0.614 | 0.318 (inactive) | 0.504 | 0.471 | 0.419 | 0.427 | 0.653 | -0.0684 | 0.496 | -0.499 | 0.417 | 0.0636 | -0.627 | -0.0882 | -0.715 | 0.0416 | 0.167 | 0.101 |
| CO[C@H]1COC(=O)[C@@H](C)COC(=O)[C@H](C)NC(=O)CC=C[C@H]1C | 0.473 | -0.537 | -1.73 | -0.0731 (inactive) | 0.577 | 0.732 | 0.785 | 1.54 | 1.32 | 1.13 | -0.328 | -0.399 | 1.28 | -0.451 | -1.98 | -0.178 | -0.243 | -0.379 | -0.15 | -0.354 |
| CC(C)C[C@H](NC(=O)CCC1CC(OC(=O)NCc2cccc3ccccc23)CC2(CCCC(COC(=O)NCc3ccccc3)O2)O1)C(=O)NCC(c1ccccc1)c1ccccc1 (stereo not given in full) | 0.683 | -0.0553 | -0.304 | 0.536 (inactive) | 1.26 | 0.91 | 0.667 | 1.12 | 0.861 | -0.156 | 1.28 | -1.27 | 0.913 | 0.0799 | -0.202 | -0.0825 | 0.0611 | -0.0863 | 0.508 | -0.157 |
| C#CCCCON=C1C[C@@H](O)[C@@H](O)[C@@H]2[C@@H]3C(=O)N(C(C)(C)C)C(=O)[C@@H]3CC[C@@H]12 | 0.856 | 1.19 | 1.28 | 0.624 (inactive) | -0.624 | -0.545 | -0.306 | -0.576 | -1.1 | 0.477 | 0.0592 | 1.17 | -0.442 | -0.389 | -0.165 | -0.0721 | -0.338 | 0.305 | 0.805 | 0.323 |
| CC(C)(C)N1C(=O)[C@H]2[C@H]3[C@H](O)[C@H](O)CC(=O)[C@H]3CC[C@H]2C1=O | 0.0159 | -0.282 | -0.674 | -0.432 (inactive) | 0.287 | 0.694 | 0.456 | 0.426 | 0.624 | -0.167 | 0.487 | -0.041 | 0.473 | 0.133 | -0.816 | 0.0267 | -0.186 | -0.0996 | 0.274 | 0.642 |
| CCOC(=O)[C@H](Cc1ccccc1)NC(=O)CCC1CC(OC(=O)NCc2cccc3ccccc23)CC2(CCCC(COC(=O)NCc3ccccc3)O2)O1 (stereo not given in full) | 0.388 | -0.208 | -0.285 | -2.41 (inactive) | 0.286 | -0.231 | 0.173 | 0.689 | 0.223 | 0.103 | 0.836 | -1.03 | 0.168 | 0.507 | -0.607 | -0.2 | -0.145 | -0.144 | -0.0849 | 0.713 |
| COC(=O)[C@@H]1CC[C@H](C)[C@@H](c2ccc(C)cc2)N1C(=O)c1ccc(C=NO[C@H](C)c2cn([C@@H]3COC[C@H]3O)nn2)cc1 | 0.266 | -0.132 | -0.369 | 0.0134 (inactive) | 0.718 | 0.891 | 0.67 | 0.66 | 0.831 | -1.14 | 1.33 | -1.06 | 0.635 | 0.0264 | -0.361 | -0.152 | 0.0141 | -0.0065 | 0.581 | -0.0105 |
| CCCCC#C[C@@H]1C=C[C@H](Oc2cc(OC)c(OC)c(OC)c2)[C@@H](COC(=O)OCC)O1 | 0.589 | -0.328 | -0.619 | -0.696 (inactive) | 0.306 | -0.682 | 0.0389 | -0.203 | 0.514 | 0.444 | -0.709 | -0.548 | 0.144 | -0.659 | -0.986 | -0.124 | -0.276 | -0.158 | 0.0606 | 0.624 |
